# Assays:
# Test in all cases: DAPPL (digital affinity profiling via proximity ligation, sequencing); 10 mM Tris-HCl pH 7.5, 50 mM NaCl, 1 mM DTT, 4% glycerol, room temperature, 30 min; GST-TFs on glutathione beads, 16-mer random dsDNA library, 0.1% formaldehyde crosslink after washing; high values mean tight binding
# Conditions in all cases: protein: recombinant; tags: N-terminal GST; dsDNA, one strand shown
# [1] = target: T1, FLI1 (Homo sapiens, UniProt Q01543 1-452)
# T1 sequence: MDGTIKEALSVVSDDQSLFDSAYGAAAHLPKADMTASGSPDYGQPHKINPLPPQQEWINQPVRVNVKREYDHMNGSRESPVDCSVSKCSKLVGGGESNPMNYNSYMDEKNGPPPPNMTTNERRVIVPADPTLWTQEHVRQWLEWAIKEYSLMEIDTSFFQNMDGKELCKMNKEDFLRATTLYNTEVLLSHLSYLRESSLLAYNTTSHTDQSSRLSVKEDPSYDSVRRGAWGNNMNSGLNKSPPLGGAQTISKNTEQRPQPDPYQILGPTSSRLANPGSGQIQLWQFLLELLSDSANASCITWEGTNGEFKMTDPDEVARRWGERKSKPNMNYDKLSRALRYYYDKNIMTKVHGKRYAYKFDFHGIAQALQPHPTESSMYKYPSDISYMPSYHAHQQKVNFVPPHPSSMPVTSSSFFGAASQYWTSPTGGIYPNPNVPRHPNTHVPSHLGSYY
# Summary of the method: (§1)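 Sequencing on an Illumina NextSeq500 followed washing, crosslinking with 0.1% formaldehyde, proximity ligation (BsaI/T4 ligase, 1 h, 37 °C) and PCR amplification of pools that had been incubated for 30 min at room temperature with 200 nmole of a random double-stranded 16-mer DNA library in Tris/NaCl/DTT/glycerol buffer. Each pool held DNA-barcoded human transcription factors, expressed in yeast as GST fusions and captured on glutathione beads, plus a tag-only sample. Binding signal is a hexamer's read frequency for a factor divided by its frequency in the tag-only sample.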
# [2] = target: T2, ELK1 (Homo sapiens, UniProt P19419 1-428)
# T2 sequence: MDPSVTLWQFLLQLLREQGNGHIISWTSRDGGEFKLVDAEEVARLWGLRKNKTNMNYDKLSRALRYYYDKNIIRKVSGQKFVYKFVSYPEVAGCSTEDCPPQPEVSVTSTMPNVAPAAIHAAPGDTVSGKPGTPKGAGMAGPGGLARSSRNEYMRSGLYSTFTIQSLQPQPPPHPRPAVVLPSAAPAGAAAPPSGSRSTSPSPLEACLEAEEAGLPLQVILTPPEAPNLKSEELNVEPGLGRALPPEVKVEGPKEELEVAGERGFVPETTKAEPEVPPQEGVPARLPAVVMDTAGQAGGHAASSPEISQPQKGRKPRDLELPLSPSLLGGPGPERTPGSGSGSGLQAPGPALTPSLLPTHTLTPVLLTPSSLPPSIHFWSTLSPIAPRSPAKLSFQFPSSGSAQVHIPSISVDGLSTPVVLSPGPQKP
# Summary of the method: as §1
# [3] = target: T3, GABPA (Homo sapiens, UniProt Q06546 1-454)
# T3 sequence: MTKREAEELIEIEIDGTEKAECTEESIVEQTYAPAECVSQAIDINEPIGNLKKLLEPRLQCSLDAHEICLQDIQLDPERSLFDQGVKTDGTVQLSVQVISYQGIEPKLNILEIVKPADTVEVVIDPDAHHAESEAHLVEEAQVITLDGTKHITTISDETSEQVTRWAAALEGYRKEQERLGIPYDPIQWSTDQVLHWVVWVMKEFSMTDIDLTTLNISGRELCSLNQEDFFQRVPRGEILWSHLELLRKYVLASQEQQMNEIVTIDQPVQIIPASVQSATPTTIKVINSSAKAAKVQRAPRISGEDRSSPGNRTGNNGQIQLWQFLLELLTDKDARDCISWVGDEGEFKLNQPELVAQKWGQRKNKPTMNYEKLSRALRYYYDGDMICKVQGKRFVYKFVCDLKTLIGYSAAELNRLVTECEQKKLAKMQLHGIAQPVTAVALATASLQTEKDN
# Summary of the method: as §1
# [4] = target: T4, ERG (Homo sapiens, UniProt P11308 1-479)
# T4 sequence: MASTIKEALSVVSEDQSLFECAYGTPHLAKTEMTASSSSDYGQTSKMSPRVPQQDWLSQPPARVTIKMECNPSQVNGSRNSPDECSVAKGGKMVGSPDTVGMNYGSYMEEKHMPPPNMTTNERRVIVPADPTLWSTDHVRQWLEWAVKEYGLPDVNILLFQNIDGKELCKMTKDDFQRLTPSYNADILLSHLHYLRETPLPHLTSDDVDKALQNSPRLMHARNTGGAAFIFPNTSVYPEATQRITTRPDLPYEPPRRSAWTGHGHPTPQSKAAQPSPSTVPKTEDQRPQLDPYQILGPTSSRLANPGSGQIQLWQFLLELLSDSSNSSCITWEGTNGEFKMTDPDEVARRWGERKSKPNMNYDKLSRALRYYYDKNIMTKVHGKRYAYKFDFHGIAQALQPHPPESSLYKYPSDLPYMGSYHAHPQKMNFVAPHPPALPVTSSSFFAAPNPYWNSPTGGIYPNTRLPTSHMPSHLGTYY
# Summary of the method: as §1
# [5] = target: ELF1 (Homo sapiens, UniProt P32519 1-619)
# Sequence of ELF1 (P32519 whole entry): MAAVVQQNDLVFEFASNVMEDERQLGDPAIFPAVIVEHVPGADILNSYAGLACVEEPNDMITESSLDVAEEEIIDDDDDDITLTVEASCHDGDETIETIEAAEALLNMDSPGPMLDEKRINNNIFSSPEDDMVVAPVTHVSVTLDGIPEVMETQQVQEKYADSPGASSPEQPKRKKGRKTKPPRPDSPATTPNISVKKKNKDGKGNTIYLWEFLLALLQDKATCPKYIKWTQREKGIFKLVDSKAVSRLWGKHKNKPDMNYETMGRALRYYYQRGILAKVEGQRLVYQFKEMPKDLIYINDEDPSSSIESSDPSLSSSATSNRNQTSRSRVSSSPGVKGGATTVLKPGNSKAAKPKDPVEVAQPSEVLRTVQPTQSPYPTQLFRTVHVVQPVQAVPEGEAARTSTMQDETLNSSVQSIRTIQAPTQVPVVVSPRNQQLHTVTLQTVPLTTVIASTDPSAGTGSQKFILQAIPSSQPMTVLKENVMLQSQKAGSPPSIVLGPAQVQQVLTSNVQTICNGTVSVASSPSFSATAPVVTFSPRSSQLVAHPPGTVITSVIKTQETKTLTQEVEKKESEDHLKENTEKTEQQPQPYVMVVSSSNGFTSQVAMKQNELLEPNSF
# Summary of the method: as §1
# [6] = target: T5, EHF (Homo sapiens, UniProt Q9NZC4 1-300)
# T5 sequence: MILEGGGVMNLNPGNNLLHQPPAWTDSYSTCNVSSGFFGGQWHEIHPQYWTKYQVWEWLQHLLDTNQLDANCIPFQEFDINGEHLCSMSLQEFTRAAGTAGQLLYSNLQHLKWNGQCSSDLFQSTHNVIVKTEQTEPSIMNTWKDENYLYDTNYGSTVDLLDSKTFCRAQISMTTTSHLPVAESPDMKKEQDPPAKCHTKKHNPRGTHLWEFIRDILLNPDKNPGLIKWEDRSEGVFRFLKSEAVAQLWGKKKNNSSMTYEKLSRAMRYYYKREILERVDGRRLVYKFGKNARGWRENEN
# Summary of the method: as §1
# [7] = target: SPI1 (Homo sapiens, UniProt P17947 1-270)
# Summary of the method: as §1
# [8] = target: SPIB (Homo sapiens, UniProt Q01892 1-262)
# Sequence of SPIB (Q01892 whole entry): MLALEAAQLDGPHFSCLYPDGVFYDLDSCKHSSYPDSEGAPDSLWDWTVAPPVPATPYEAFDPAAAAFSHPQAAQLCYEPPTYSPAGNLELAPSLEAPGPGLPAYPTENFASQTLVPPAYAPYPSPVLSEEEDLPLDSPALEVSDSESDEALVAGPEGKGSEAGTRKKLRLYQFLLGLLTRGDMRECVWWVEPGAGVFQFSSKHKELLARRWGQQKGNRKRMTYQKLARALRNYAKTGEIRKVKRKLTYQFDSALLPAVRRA
# Summary of the method: as §1
# [9] = target: T6, ELK3 (Homo sapiens, UniProt P41970 1-407)
# T6 sequence: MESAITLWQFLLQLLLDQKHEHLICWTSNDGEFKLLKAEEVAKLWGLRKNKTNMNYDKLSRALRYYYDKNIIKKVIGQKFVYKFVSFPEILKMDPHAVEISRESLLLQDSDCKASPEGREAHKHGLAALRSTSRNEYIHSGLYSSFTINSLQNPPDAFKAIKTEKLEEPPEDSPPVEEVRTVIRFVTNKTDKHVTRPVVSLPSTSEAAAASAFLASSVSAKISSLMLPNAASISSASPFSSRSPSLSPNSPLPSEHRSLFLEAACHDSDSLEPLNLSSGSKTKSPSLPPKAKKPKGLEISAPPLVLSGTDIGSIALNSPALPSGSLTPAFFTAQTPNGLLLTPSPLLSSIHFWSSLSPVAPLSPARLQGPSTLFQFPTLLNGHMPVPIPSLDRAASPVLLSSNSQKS
# Summary of the method: as §1
sequence,measurement,setting,value
AAACTC,binding signal,[1],"1.29 fold enrichment (6-mer frequency, TF over GST control)"
same,binding signal,[2],"1.3 fold enrichment (6-mer frequency, TF over GST control)"
same,binding signal,[3],"1.15 fold enrichment (6-mer frequency, TF over GST control)"
same,binding signal,[4],"1.17 fold enrichment (6-mer frequency, TF over GST control)"
same,binding signal,[5],"1.25 fold enrichment (6-mer frequency, TF over GST control)"
same,binding signal,[6],"1.24 fold enrichment (6-mer frequency, TF over GST control)"
same,binding signal,[7],"1.13 fold enrichment (6-mer frequency, TF over GST control)"
same,binding signal,[8],"1.18 fold enrichment (6-mer frequency, TF over GST control)"
same,binding signal,[9],"1.16 fold enrichment (6-mer frequency, TF over GST control)"
